Assay results as given in PubChem BioAssay AID1209 (Sanford-Burnham Center for Chemical Genomics, 2008).
In all, about 190,000 compounds went through this assay and about 810 (0.43%) were called active. What follows is part of a selection rich in actives, with near analogues and random picks from the rest. A number with no mark means an inactive call. Rule as the data show it: active = inhibition above about 50%; inactive = the rest.

target: Mannose-6-phosphate isomerase (Homo sapiens) (UniProt P34949); assay: MPI enzyme activity inhibition – biochemical, fluorescence intensity, coupled assay, primary screen (AID 1209); conditions: purified PMI enzyme, at 20 µM, active compounds read high;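 also: plate controls were DMSO vehicle for no effect and wells lacking substrate for full effect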
Sequence (P34949 whole entry, looked up): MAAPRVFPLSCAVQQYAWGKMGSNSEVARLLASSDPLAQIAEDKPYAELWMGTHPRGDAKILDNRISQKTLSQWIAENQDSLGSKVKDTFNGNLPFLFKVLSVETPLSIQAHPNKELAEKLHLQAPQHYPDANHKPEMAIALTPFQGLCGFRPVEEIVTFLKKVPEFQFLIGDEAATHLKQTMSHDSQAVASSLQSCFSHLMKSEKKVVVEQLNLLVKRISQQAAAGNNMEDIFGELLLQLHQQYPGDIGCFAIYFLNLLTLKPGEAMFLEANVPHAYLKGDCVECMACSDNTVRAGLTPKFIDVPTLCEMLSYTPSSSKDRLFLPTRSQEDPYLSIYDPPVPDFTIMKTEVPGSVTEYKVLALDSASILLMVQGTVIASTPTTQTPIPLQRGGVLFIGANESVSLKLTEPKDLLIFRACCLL

Structure (SMILES)	inhibition
CCn1c(C)nc2cc(C(=O)OC(C(F)(F)C(F)F)C(F)(F)C(F)F)ccc21	18.2%
C(=N/n1c2ccccc2c2ccccc21)/c1ccco1	18.5%
O=C(CSc1nccc(-c2ccc(Br)cc2)n1)NCCc1ccccc1	0.8%
Nc1c(C(=O)N2CCCCC2)sc(=S)n1-c1ccccc1	57.7% (active)
CCSC1=NC2(CCCCC2)Nc2sc3c(c21)CCCC3	-35%
COc1ccc(OC)c(C2CC(=O)N3CN(c4cccc(Cl)c4)CSC3=C2C#N)c1 (stereo not drawn)	16.5%
CC1(C)CC(CCC(=O)Nc2ccc(S(N)(=O)=O)cc2)C(=O)O1 (stereo not drawn)	-3.1%
CC1=NN(c2ccccc2)C(=O)/C1=C/C=C/c1ccc(N(C)C)cc1	14.6%
O=C(O)c1cccc(C(=O)O)n1	58% (active)
Oc1ccc(/C=N/Nc2nc(N3CCCC3)nc(N3CCCC3)n2)cc1O	57.6% (active)
CC(=O)Nc1nc2c(c3c1c(=O)oc1ccccc13)CCCCC2	-2.8%
COC(=O)c1c(-c2cccc(OC)c2)csc1N	30%
CCOc1ccc(/C=C/C(O)=C2/C(=O)NC3(C)CC2c2ccccc2O3)cc1OC (stereo not drawn)	-21.3%
CCc1cccc(CC)c1NC(=O)c1cc(CN2C(=O)c3ccccc3C2=O)ccc1OC	3%
Cc1ccc2sc(C)[n+](CCO)c2c1	-7.8%
CC(C)c1ccc(S(=O)(=O)/N=C2/C=C(Sc3ncn[nH]3)C(=O)c3ccccc32)cc1	95.1% (active)
O=c1c(O)c(-c2ccc(O)cc2O)oc2cc(O)cc(O)c12	-15.2%
O=[N+]([O-])c1nn(-c2ccc3c(c2)OCCO3)n(O)c1=NC1CCCCCC1	12.3%
CCOc1cc(NC(=S)NCCCOC)c(OCC)cc1NC(=O)c1cccs1	17.4%
COCCN(CC(=O)NCC1CCCO1)C(=O)CCC(=O)Nc1cc(C)ccn1 (stereo not drawn)	-12.3%
CCN(CC)c1ccc(/C=N/NC(=O)Cc2cccs2)cc1	15.6%

Structure (SMILES)	inhibition
COc1cc(NC(C(=O)Nc2cccc(C(C)=O)c2)c2ccccc2)cc(OC)c1OC (stereo not drawn)	16.5%
COC(=O)C1=C(C(=O)OC)SC2(S1)C(C(=O)OC)=C(C(=O)OC)SC1=C2c2cc(C)ccc2NC1(C)C	57% (active)
Cc1sc(/N=C/c2ccccc2O)c(C#N)c1C	0.9%
CCn1c(SCC(=O)N/N=C/c2cc(OC)c(O)c(OC)c2)nc2ccccc21	-0.1%
Cc1nc(SCC(=O)c2ccc(F)cc2)n[nH]1	-6.3%
COCCNC(=O)NC1(C(F)(F)F)Oc2ccc(Cl)cc2O1 (stereo not drawn)	22.5%
COc1cc(NC(=O)C(C)Oc2ccccc2)c(C(=O)O)cc1OC (stereo not drawn)	10.7%
CC(=O)/C(N=Nc1c(C)n(C)n(-c2ccccc2)c1=O)=C(\C)O	-44.4%
CCSc1nnc(-c2ccccc2SC)o1	-75.6%
CCC(=O)n1nc(-c2cccnc2)nc1NCc1ccc(OC)cc1	8.8%
Cc1c(C(=O)N2CCN(c3ccccc3F)CC2)sc2ncn(CC(=O)N3CCOCC3)c(=O)c12	-1.6%
CCC(=O)N1c2ccccc2NC2=C(C(=O)CC(C)(C)C2)C1c1cccnc1 (stereo not drawn)	7.2%
Oc1cccc(C=NCc2ccccc2)c1O	49.6%
Cc1cccc(S(=O)(=O)Nc2cccc3c2C(=O)c2ccccc2-3)c1	10.6%
CCOC(=O)c1c(-c2ccc(F)cc2)cn2ccccc12	4.3%
COc1ccc2c(C#N)c3ccccn3c2c1	39.7%
COc1ccc(C(=O)COC(=O)CCN=C2NS(=O)(=O)c3ccccc32)cc1OC	-5.9%
O=C(NCc1ccccn1)Nc1cccc(NC(=O)NCc2ccccn2)c1	14.5%
CN(C)/C=C1\Oc2ccc3ccccc3c2C1=O	86.5% (active)
CCOC(=O)C1C(c2ccc(O)c(OC)c2)NC(=S)NC1(O)C(F)(F)F (stereo not drawn)	-3%
CNc1nc2[nH]c(=O)c3c(c2s1)OC(N)=C(C#N)C3c1cccc(F)c1 (stereo not drawn)	39.7%

Structure (SMILES)	inhibition
Cc1noc(C)c1COc1ccc(C(=O)OCC(=O)NCc2ccccc2Cl)cc1	22.4%
CCNc1ccc(C(=O)OCC(=O)NCCN2C(=O)CSC2=O)cc1[N+](=O)[O-]	-6.6%
COC(=O)CN(c1ccc(Cl)cc1C)S(C)(=O)=O	1.2%
CCN(CC#CCC(O)(c1ccccc1)C1CCCC1)C(C)C (stereo not drawn)	7.4%
COCCN(CCOC)c1nc(N)c2c(N)nc3c(c2c1C#N)CC(=O)N3Cc1ccc(Cl)cc1	20.6%
COc1ccc(OCC(=O)O/N=C(\N)Cc2cccs2)cc1	3.7%
Cn1c(SCC(=O)NCC2CCCO2)nnc1-c1ccc(S(=O)(=O)N2CCCC2)cc1 (stereo not drawn)	-1.5%
CCOC(=O)N1CCN(CC(=O)Nc2cc(OCC)ccc2OCC)CC1	7%
CN(c1ccccc1)S(=O)(=O)c1cccc(C(=O)NCCc2ccc(O)c(O)c2)c1	54.9% (active)
CCOC(=O)c1c(N)sc(C(=O)OCCOC)c1C	51% (active)
CCOC(=O)c1c(-c2ccc(C)s2)csc1NC(=O)c1cccs1	1.1%
Oc1ccccc1-c1csc(-c2ccccc2)n1	12.8%
C/C(=N\NC(=O)CSCc1ccc(Cl)cc1)c1ccc(NC(=O)c2ccccc2)cc1	-2.3%
COc1ccccc1NC(=S)Nc1cccc2cnccc12	69.6% (active)
CC(=O)c1c(C)oc2c1C(=O)c1ccccc1C2=O	0.2%
CCN(CC)C(=O)CSc1nnc(COc2ccc(OC)cc2)n1N	1.7%
CCOC(=O)Cc1csc(NC(=O)NC2(C(F)(F)F)Oc3cc(Cl)c(Cl)cc3O2)n1	57.5% (active)
CCOc1cc(/C=C2\C(=O)N(c3ccc(C(N)=O)cc3)N=C2C)ccc1OC(=O)c1cccs1	59.8% (active)
C/C=C/c1c(F)c(F)c(Oc2ccc(C(=O)O)cc2)c(F)c1F	-3.5%
CCn1c(SCc2nc3ccccc3[nH]2)nnc1-c1ccc(OC)cc1	6.6%
NC(=O)c1ccc(N=C2C(=O)Nc3ccc([N+](=O)[O-])cc32)cc1	52.5% (active)
